Values joined by “and” are separate entries in the source; they are usually repeats but may differ in a detail not shown here. Equal entries are not always repeated. Inconclusive results are not listed. Active and inactive are the calls of the source. Unless noted, calls follow the shape of the dose curve; as a rule, active = well fitted curve in either direction with a large enough effect (not every such curve was filed as active); inconclusive = small, poorly fitted or top-dose-only effect, or another doubt; inactive = flat fitted curve, though single readings scatter. A value given as a limit tells only on which side of the number the result lay.

Experimental findings from PubChem BioAssay (NCATS) are described below.

A short description of assay [1]: AP1 Signaling Pathway (AID 357).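 Also: ME-180 reporter cells stimulated with EGF at its EC50 level; % is scaled to controls: 0 for no effect and ±100 for the full control effect.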 In a few lines:
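First, ME-180 AP-1-bla cells were cultured overnight at 37 °C in low-serum Opti-MEM. Next, titrated compounds with EC50 EGF were incubated 5 hours. Finally, CCF4 was added for 2.5 hours and the 460/530 nm ratio recorded.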

Assay [2] deals with Cytochrome P450 1A2 (Homo sapiens) (UniProt P05177). Briefly: p450-cyp1a2 (AID 410; calls by dose curve; also: potency is read from the fitted curve at half-maximal effect;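 as to activity change, negative = inhibition: -100% = full effect of reference inhibitor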). In a few lines: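 Luminescent readout of luciferin formed from Luciferin-ME by human CYP1A2; data normalized against complete inhibition by 57 uM furafylline. Enzyme 20nM, substrate 100uM at Km, 100mM KPO4 buffer, 60 min reaction at room temperature.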
Assay [3] in a line: NFAT Signaling Pathway (AID 444).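 Also: carbachol stimulus at about its EC50 of 1 µM final; % is scaled to controls: 0 for no effect and ±100 for the full control effect.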 To be noted: Jurkat NFAT-bla M1, carbachol, beta-lactamase ratio, 5 h; at 17.2 µM (top of the series). A digest of the protocol:
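Jurkat cells carrying an NFAT-driven β-lactamase reporter and co-transfected muscarinic M1 receptor were treated with compound plus carbachol (1 uM final, an EC50 level) for 5 h at 37 °C. CCF4 loading followed for 1 h at RT; 460/530 nm ratio gave %activity.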

Assay [4] deals with Glucocorticoid receptor (Homo sapiens) (UniProt P04150). Briefly: GR-GFP Redistribution (AID 450;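 active = compounds whose dose series gives a full or clear partial fitted curve of increased nuclear translocation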; also: potency is read from the fitted curve at half-maximal effect). To be noted: U2OS GR-GFP nuclear translocation, laser cytometry, 2 h.
For assay [5] the target is unchanged. Briefly: GR-EFC Redistribution (AID 451; calls by dose curve; also: potency is read from the fitted curve at half-maximal effect). Conditions: CHO-K1 GR-EFC translocation, beta-gal luminescence, 2 h. In a few lines: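 CHO-K1 cells stably expressing nuclear-localized β-gal enzyme acceptor and GR fused C-terminally to the enzyme donor fragment; ligand-driven nuclear translocation restores β-gal by complementation. Compounds titrated up to 46 uM final, 2 h at 37 °C; luminescence read.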

Assay [6] deals with Mitogen-activated protein kinase 10 (Mus musculus) (UniProt Q61831). The assay can be described thus: JNK3 AlphaScreen Assay (AID 530).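 Also: kinase came from lysate of stimulated human HepG2 cells; signal reports phosphorylation of biotinylated GST-cJun 1-79 at Ser73 with 10 µM ATP; % is scaled to controls: 0 for no effect and ±100 for the full control effect.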 In a few lines: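 Inhibitors reduce antibody binding to phosphorylated biotin-cJun, lowering AlphaScreen luminescence. Lysates from HepG2 cells pre-activated by IL-1beta plus TNF-alpha supplied JNK3; compounds were titrated.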
(Bead proximity is the source of the signal in Alpha formats.)

For assay [7], the target named is 3',5'-cyclic-AMP phosphodiesterase 4B (Homo sapiens) (UniProt Q07343). The assay can be described thus: qHTS Assay for Inhibitors of PDE-IV (AID 607; active = well fitted activation curve with a large enough effect in the main read-out, with a control signal flat, not every such curve was filed as active; also: % of control where 0% means no effect). In a few lines:
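HEK293 ACTOne cells with CNG channel (1000/well), endogenous PDE4; membrane potential dye, compounds up to 22.9 uM final. Fluorescence Ex 535/Em 590; RO 20-1724 (100 uM final) as reference.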
Background: In qHTS, concentration-response curves come from the screen itself.

Assay [8] is described as follows: qHTS Assay for Lipid Storage Modulators (AID 1519; calls by dose curve). Conditions: Drosophila S3 cells, BODIPY lipid droplet/cell ratio, laser cytometry, cells loaded with oleic acid; for activity change, negative = inhibition: at 25.7 µM (top of the series). In a few lines:
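Cells seeded at 5,000 per well were treated with compounds over a concentration series and loaded with oleic acid (400 uM, as added). Lipid droplet fluorescence (488 nm excitation, 500-530 nm channel) was read by laser-scanning cytometry and normalized to 20 uM Triacsin C.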

Assay [9] in a line: Stat Signaling Pathway (AID 446).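 Also: ME-180 cervical cancer cells given 40 pM IL-6 alongside compound; SIE-controlled beta-lactamase reporter measured as 460/530 nm FRET emission ratio; % is scaled to controls: 0 for no effect and ±100 for the full control effect.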 A digest of the protocol: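 ME-180 cells carrying a SIE-driven beta-lactamase reporter are stimulated with 40 pM IL-6 for 5 h at 37C in the presence of compound. The 460/530 nm FRET substrate ratio is read after 2.5 h at RT. Data are normalised to 300 pM IL-6 and to 125 nM JAK inhibitor controls.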
The target in assay [10] is Ubiquitin carboxyl-terminal hydrolase 1 (Homo sapiens) (UniProt O94782). Briefly: Inhibitors of USP1/UAF1: Pilot qHTS (AID 504865; active = well fitted inhibition curve with a large enough effect; also: nearly all actives have a fitted effect of over 35% in size; also: potency is read from the fitted curve at half-maximal effect). In a few lines: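 Kinetic fluorescence assay: 1nM USP1/UAF1, 15 min compound preincubation, then 150nM Ub-Rho; 480/540 nm.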
Assay [11] concerns the target Luciferin 4-monooxygenase (Photinus pyralis) (UniProt P08659). Briefly: Biochemical firefly luciferase enzyme assay for NPC (AID 624030; active = well fitted inhibition curve with a large enough effect;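 also: purified P. pyralis luciferase at 10 nM with luciferin and ATP substrate; 0% = DMSO and -100% = full luciferase inhibition by PTC124 control; nearly all actives have a fitted effect of over 70% in size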). In a few lines:
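Counter-screen for direct inhibition of the luciferase enzyme by approved-drug library compounds, run at 10 nM enzyme in 50 mM Tris acetate (final). Luminescence was read within 5 min of enzyme-buffer addition and normalized to PTC124 versus DMSO (0%).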

Setting [12] is: measured here: cell count channel max response.
Where [13] appears, read: measured here: lipid channel max response.

Ubiquitin carboxyl-terminal hydrolase 1 (Homo sapiens), sequence (O94782 whole entry, looked up): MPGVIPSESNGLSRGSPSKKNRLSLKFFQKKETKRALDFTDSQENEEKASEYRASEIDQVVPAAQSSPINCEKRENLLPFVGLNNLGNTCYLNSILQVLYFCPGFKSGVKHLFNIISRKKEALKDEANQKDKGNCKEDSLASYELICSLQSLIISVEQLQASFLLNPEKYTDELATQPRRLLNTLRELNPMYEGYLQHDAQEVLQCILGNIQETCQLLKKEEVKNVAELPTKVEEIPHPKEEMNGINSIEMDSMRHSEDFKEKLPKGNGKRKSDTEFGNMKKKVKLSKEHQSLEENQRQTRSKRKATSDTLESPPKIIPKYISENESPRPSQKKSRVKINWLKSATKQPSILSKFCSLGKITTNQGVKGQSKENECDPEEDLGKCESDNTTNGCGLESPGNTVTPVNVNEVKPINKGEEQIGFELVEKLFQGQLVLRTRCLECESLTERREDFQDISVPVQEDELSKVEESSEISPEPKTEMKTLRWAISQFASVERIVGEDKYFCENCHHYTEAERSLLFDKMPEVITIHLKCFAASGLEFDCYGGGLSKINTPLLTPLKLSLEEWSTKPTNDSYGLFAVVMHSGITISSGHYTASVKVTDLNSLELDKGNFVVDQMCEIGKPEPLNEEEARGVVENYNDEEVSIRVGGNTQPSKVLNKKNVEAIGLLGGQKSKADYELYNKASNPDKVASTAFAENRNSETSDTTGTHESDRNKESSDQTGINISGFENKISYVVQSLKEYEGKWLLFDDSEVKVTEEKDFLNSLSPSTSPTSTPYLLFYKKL
3',5'-cyclic-AMP phosphodiesterase 4B (Homo sapiens), sequence (Q07343 whole entry, looked up): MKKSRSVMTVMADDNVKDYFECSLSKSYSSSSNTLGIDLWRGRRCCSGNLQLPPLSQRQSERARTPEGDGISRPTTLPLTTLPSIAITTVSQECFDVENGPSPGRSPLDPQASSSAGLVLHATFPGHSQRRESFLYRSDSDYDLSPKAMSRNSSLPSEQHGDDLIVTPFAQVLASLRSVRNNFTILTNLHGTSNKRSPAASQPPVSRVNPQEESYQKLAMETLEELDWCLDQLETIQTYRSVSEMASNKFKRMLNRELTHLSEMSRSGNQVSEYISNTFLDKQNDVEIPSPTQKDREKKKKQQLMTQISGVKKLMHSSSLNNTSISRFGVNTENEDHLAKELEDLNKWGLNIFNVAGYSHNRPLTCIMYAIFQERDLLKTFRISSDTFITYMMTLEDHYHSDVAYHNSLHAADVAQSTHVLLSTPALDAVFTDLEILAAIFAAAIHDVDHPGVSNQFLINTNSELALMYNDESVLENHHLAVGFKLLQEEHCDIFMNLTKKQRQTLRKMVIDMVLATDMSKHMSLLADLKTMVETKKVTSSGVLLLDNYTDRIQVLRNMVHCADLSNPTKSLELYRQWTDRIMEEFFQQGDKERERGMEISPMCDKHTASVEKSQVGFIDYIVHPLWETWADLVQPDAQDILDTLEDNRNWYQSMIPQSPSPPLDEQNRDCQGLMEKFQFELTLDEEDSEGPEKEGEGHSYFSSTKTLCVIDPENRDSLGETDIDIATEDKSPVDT
Cytochrome P450 1A2 (Homo sapiens), sequence (P05177 whole entry, looked up): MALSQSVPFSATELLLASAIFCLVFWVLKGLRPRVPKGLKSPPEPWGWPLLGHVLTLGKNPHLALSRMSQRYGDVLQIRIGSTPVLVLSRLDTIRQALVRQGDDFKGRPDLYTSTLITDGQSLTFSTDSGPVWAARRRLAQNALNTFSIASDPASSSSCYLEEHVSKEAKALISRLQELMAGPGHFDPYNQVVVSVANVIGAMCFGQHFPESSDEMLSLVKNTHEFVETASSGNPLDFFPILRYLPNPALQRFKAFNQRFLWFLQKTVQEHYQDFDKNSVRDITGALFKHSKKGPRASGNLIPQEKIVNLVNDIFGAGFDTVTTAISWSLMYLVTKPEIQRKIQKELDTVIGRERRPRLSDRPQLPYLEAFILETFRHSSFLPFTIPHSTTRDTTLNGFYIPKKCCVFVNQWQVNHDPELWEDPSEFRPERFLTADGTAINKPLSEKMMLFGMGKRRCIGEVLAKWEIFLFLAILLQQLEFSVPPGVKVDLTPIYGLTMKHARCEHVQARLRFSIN
Glucocorticoid receptor (Homo sapiens), sequence (P04150 whole entry, looked up, the tested form may be a part): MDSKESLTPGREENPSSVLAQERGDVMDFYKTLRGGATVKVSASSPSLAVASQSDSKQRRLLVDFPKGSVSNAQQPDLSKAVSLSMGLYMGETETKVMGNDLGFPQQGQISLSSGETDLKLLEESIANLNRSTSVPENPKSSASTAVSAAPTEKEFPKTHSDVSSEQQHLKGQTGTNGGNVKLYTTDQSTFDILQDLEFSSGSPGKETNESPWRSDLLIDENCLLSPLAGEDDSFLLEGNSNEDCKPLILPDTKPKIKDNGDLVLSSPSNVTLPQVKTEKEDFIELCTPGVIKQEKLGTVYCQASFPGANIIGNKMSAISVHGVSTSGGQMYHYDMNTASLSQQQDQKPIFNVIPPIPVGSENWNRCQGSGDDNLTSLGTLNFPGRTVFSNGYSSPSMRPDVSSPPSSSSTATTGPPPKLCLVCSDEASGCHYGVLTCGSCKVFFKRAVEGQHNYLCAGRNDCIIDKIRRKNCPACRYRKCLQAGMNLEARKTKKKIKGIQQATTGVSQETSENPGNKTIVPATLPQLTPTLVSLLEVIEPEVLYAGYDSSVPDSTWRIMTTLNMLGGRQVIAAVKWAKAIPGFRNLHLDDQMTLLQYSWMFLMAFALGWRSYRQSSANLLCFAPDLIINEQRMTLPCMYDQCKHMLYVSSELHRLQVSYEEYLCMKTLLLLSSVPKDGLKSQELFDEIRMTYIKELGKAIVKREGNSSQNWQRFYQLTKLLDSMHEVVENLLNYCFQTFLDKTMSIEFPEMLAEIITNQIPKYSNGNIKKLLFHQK
Luciferin 4-monooxygenase (Photinus pyralis), sequence (P08659 whole entry, looked up): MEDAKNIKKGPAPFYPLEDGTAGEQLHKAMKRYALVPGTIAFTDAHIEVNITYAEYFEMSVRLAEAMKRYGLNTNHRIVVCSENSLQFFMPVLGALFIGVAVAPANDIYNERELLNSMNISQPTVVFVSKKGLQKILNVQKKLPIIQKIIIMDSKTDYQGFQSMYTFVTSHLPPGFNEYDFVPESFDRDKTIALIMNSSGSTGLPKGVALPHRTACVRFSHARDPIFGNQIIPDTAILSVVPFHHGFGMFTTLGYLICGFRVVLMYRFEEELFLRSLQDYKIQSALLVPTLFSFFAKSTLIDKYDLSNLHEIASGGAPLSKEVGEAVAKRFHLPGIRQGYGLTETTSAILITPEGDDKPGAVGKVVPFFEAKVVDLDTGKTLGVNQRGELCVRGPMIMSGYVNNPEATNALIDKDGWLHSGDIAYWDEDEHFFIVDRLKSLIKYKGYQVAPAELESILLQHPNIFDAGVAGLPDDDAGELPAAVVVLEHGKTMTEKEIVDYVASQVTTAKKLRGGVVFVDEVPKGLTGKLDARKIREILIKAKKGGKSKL

For `CC[C@H](C)C(=O)O[C@@H]1[C@H](O)[C@@H]2[C@H](CN3C[C@@H](C)CC[C@@H]3[C@@]2(C)O)[C@@H]2C[C@@]34O[C@@]5(O)[C@@H](OC(=O)[C@](C)(O)CC)CC[C@@]3(C)[C@H]5[C@H](OC(C)=O)[C@@H](OC(C)=O)[C@H]4[C@]12O`, the compound was classed as inactive in [1] and in assay [6]. Besides, the Potency entry in assay [2] and in assay [7] was “inactive” in each case. For the same compound, the activity change, negative = inhibition in assay [3] is -8.39% (inactive); in assay [8], -1.19% (inactive). Moreover, the Potency in [4] and in assay [5] was > 20.6 µM (inactive) throughout. Further, the max response is -2.6% in [8] (setting [12]) and -3.1% in assay [8] (setting [13]).
With `CO[C@H]1C=C2CCN(C)[C@@H]2[C@@H]2c3cc4c(cc3C(=O)O[C@H]21)OCO4`, the compound was classed as inactive in assay [1], in assay [9] and in assay [6]. Moreover, the activity change, negative = inhibition in assay [3] was 8.91% (inactive); in [8], 0.781% (inactive). For the same compound, the Potency in assay [4] and in assay [5] was > 20.6 µM (inactive) in each case. Also, in [7], the Potency result is “inactive”. In addition, the max response was -13.3% in [8] (setting [12]) and -11.4% in [8] (setting [13]).
On to `COP(=O)(OC)[C@@H](O)C(Cl)(Cl)Cl`, for which the call in assay [1], in [9] and in [6] was inactive. Further, the activity change, negative = inhibition in assay [3] is -11.8% (inactive); in assay [8], -2.04% (inactive). In addition, the Potency in assay [4] and in [5] was > 20.6 µM (inactive) each time. In addition, the Potency entry in assay [7] and in [10] was “inactive” in each case. In addition, the max response was found to be 5.96% in assay [8] (setting [12]) and 2.5% in [8] (setting [13]).
Take `CC[C@H](CO)NC(=O)[C@H]1C=C2c3cccc4[nH]cc(c34)C[C@@H]2N(C)C1`: the outcome in assay [1], in assay [9] and in assay [6] was inactive. The activity change, negative = inhibition is -13.5% (inactive) in [3] and 0.62% (inactive) in assay [8]. In addition, the Potency in assay [5] is > 20.6 µM (inactive); in assay [10], 17.8 µM (active). Further, the Potency entry in assay [7] was “inactive”. For the same compound, the max response in assay [8] (setting [12]) stood at 3.2%; in [8] (setting [13]), 2.54%.
`CN1[C@@H](C[C@@H](O)c2ccccc2)CCC[C@@H]1C[C@H](O)c1ccccc1`: the compound was classed as inactive in assay [1], in assay [9] and in assay [6]. Moreover, the Potency was 5.01 µM (active) in [2] and > 20.6 µM (inactive) in assay [5]. In addition, the Potency result in assay [7] and in assay [10] was “inactive” throughout. The activity change, negative = inhibition in [8] was -1.73% (inactive). The max response in [8] (setting [12]) was found to be 3.31%; in assay [8] (setting [13]), 0.966%.
As for `CN1CCc2cc3c(cc2[C@@H]1[C@@H]1OC(=O)c2c1ccc1c2OCO1)OCO3`, the compound was classed as inactive in assay [1], in assay [9] and in assay [6]. Moreover, the Potency was 15.8 µM (active) in assay [2]; > 46 µM (inactive) and > 20.6 µM (inactive) in assay [4]; > 46 µM (inactive) and > 20.6 µM (inactive) in [5]. The Potency entry in [7] and in assay [10] was “inactive” in each case. In assay [8], the activity change, negative = inhibition was -1.13% (inactive). The max response in assay [8] (setting [12]) is -3.68%; in [8] (setting [13]), -5.44%.
For `CC(=O)N[C@@H]1CCSC1=O`, the call in assay [1] and in assay [6] was inactive. Besides, the Potency entry in assay [2], in assay [7], in assay [10] and in assay [11] was “inactive” each time. For the same compound, the results for the activity change, negative = inhibition in assay [3] and in assay [8] were -13% (inactive) and 1.07% (inactive), respectively. Besides, the Potency in [5] was > 20.6 µM (inactive). In addition, the max response in assay [8] (setting [12]) was -9.82%; in [8] (setting [13]) it was -4.81%.
For the compound `CCN1C[C@]2(C)CC[C@H](OC)[C@@]34[C@@H]2[C@H](OC(C)=O)[C@]2(OCO[C@@]25C[C@@H](OC)[C@@H]2C[C@@]3(O)[C@H]5[C@@H]2OC)[C@H]14`, the compound was called inactive in assay [1] and in assay [6]. Moreover, the Potency result in assay [2] and in [7] was “inactive” each time. The activity change, negative = inhibition in [3] was -4.41% (inactive); in assay [8] it was -1.59% (inactive). Besides, the Potency in [4] and in assay [5] was > 20.6 µM (inactive) throughout. Besides, the values for the max response in [8] (setting [12]) and in [8] (setting [13]) were -0.005% and 0.99%, respectively.
